Sampled rows, rich in hits. Any-hit rate of the full collection: about 5.8%.
SW480 rerep: induces DNA re-replication in SW480 colon adenocarcinoma cells; 340,000 tested, 1.8% active; Potency, µM (series often up to 46.1 µM), actives largely listed as activators; AID 624297; SW480 DNA re-replication, Hoechst DNA content imaging, 48 h; note: nearly all actives have a fitted effect of over 55% in size
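Cells (250 per well) received 23 nL compound or DMSO by pin tool and were kept 48 hr at 37 C, 5% CO2. Nuclei were then stained with Hoechst for 40 min and scanned for DNA content.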
PINK1 modulator: PINK1 expression modulation; Potency, µM (series often up to 76.6 µM), usual class: activators; PINK1 immunofluorescence, high-content cytometry, 24 h; 410,000 tested, 0.2% active; active = well fitted activation curve with a large enough effect; inconclusive = small, poorly fitted or top-dose-only effect; cell line not stated here; note: nearly all actives have a fitted effect of over 65% in size
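Stable cell line, 250 cells/well, 12 h attachment; compounds pinned at 5 concentrations, 24 h; CCCP control. Fixed with nuclear dye, primary antibodies 12 h at 10 degrees C, secondary plus cell stain; laser-scanning cytometer read.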
KB-3-1 tox: kills parental KB-3-1 adenocarcinoma cells | KB-3-1 viability, CellTiter-Glo ATP luminescence, 72 h | Potency, µM (series often up to 46.1 µM), usual class: cytotoxic | 400,000 tested, 1.4% active | AID 1347075; note: nearly all actives have a fitted effect of over 60% in size
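Using CellTiter-Glo luminescence, growth of non-resistant KB-3-1 adenocarcinoma cells is assessed 72 h after pin-tool compound addition at 37 °C. Normalized responses across the concentration series yield fitted curves.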
MCF10A rerep: DNA re-replication induction in MCF 10a cells; MCF 10A DNA re-replication, Hoechst nuclear intensity, 48 h; Potency, µM (highest dose often 46.1 µM), usual class: activators; 350,000 tested, 2.9% active; note: nearly all actives have a fitted effect of over 50% in size
KB-V1 MDR tox: kills drug-selected multidrug resistant KB-V1 cells; KB-V1 MDR cells viability, CellTiter-Glo, 72 h; Potency, µM (series often up to 46.1 µM), hits mostly cytotoxic; 400,000 tested, 3.4% active; AID 1347076; note: nearly all actives have a fitted effect of over 60% in size
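Following 72 h at 37 degrees C with compound, KB-V1 cell viability was read by CellTiter-Glo luminescence, medium being phenol-red-free DMEM plus 10% FBS; concentration-response parameters came from normalized, curve-fitted qHTS data.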
12-LOX inh: blocks human arachidonate 12S-lipoxygenase | P18054 | purified 12hLO, xylenol orange hydroperoxide absorbance | Potency, µM (highest dose often 108 µM), hits mostly inhibitors | 580,000 tested, 1.1% active | AID 1671190
Target sequence (P18054 whole entry, looked up): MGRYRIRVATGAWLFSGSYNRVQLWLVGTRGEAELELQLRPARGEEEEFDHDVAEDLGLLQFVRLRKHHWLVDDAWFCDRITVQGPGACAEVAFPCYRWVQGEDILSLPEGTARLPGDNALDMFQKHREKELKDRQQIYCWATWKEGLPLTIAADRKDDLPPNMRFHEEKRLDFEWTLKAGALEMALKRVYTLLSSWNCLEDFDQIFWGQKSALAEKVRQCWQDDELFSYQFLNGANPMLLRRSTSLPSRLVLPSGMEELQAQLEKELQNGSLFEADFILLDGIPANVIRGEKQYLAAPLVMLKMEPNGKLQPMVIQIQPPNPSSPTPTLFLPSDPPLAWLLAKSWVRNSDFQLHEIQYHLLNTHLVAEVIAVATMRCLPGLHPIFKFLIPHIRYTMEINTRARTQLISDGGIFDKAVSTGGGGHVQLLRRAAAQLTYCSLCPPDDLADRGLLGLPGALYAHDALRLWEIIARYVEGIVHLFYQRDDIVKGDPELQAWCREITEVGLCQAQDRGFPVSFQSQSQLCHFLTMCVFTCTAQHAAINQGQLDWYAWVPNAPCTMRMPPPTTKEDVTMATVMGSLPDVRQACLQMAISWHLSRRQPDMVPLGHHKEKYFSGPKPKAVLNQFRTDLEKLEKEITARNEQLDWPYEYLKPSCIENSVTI
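Purified human 12hLO at 150 nM in 25 mM Hepes, 0.01% Triton X-100, pH 7.0, preincubated 15 min at room temperature with compound. Reaction started with 40 uM arachidonic acid, 30 min at room temperature. Hydroperoxide measured by Fe-xylenol orange, 573/405 nm absorbance ratio.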
Hits are given with their value; i = inactive; ? = inconclusive; nt = no result given; [ ] = dose if it differs, or a comment. Unless noted, calls come from the whole dose curve; as a rule, active = well fitted curve in the direction sought with a large enough effect; inconclusive = small, poorly fitted or top-dose-only effect, or another doubt; inactive = no such curve, though single readings can be large; an effect the other way counts as inactive or inconclusive.

SMILES | SW480 rerep | PINK1 modulator | KB-3-1 tox | MCF10A rerep | KB-V1 MDR tox | 12-LOX inh
CCOc1ccc(CNS(=O)(=O)c2ccc(-c3coc(C)n3)cc2)cc1OC | nt | i | ? | nt | 23.1µM | i
CCc1ccc(NC(=O)c2ccc(NC(=O)C3CCCO3)cc2)cc1 (stereo unspecified) | i | i | i | i | 23µM | nt
COc1cc(/C=C/c2onc(C)c2[N+](=O)[O-])cc(OC)c1OC | i | i | i | i | i | i
CCc1ccc(NC(=O)C(C)OC(=O)c2cc(=O)[nH]c3ccc(S(=O)(=O)Nc4ccc(F)cc4)cc23)cc1 (stereo unspecified) | i | i | i | 21µM | ? | i
COc1ccccc1/C=C/C(=O)OCC(=O)Nc1cc(C(F)(F)F)ccc1N1CCOCC1 | 9.2µM | i | ? | ? | ? | i
CC(C)CCNC(=O)Nc1ccc2c(c1)N(C)C(=O)CS2 | i | i | i | i | 21µM | i
C=CCOc1ccccc1C(=O)Nc1ccc(C#N)cc1 | nt | nt | nt | nt | nt | i
COc1ccc(/C=C/C(=O)c2c(O)ccc3c(C)cc(=O)oc23)cc1 | i | i | i | 20.6µM | i | ?
CC(=O)NC1(C)CCN(Cc2cnc(-c3cccc(F)c3)s2)CC1 | nt | nt | nt | nt | nt | 50µM
O=C(O)COCc1ccccc1Cl | nt | nt | nt | nt | nt | i
C/C(=N\Nc1ccc([N+](=O)[O-])cc1)c1cccc(N)c1 | i | i | i | ? | ? | ?
Cc1c(C(=O)c2cccs2)oc2ccccc12 | nt | nt | nt | nt | nt | i
Nc1[nH]c(C(=O)c2ccccc2)c(-c2ccc(Br)cc2)c1C(=O)c1ccc(Br)cc1 | nt | i | i | nt | i | ?
O=C(O)c1ccccc1NS(=O)(=O)c1ccc(NN=Cc2ccc(F)cc2)c([N+](=O)[O-])c1 | i | i | i | i | i | nt
COc1ccc(CN2CCCCCC2)cc1Br | i | i | i | i | ? | 1µM
O=C1NC(c2ccccc2Cl)Nc2ccccc21 (stereo unspecified) | 16.4µM | i | ? | ? | ? | i
COCCNC(=O)c1ccccc1NC(=O)CCSc1ccccc1 | i | i | i | 1.3µM | ? | i
CCC(CO)NS(=O)(=O)c1cc(-c2n[nH]c(=O)c3ccccc23)ccc1C (stereo unspecified) | nt | nt | nt | nt | nt | i
Cc1c(C)c2ccc(OC(C)C(=O)NCCc3ccc(S(N)(=O)=O)cc3)cc2oc1=O (stereo unspecified) | nt | nt | nt | nt | nt | i
CCN(CC)S(=O)(=O)c1ccc(=O)n(CC(=O)c2c[nH]c3ccccc23)c1 | nt | nt | nt | nt | nt | i
O=C(O)c1ccc(-c2ccccc2Cl)o1 | i | i | i | i | i | i
CCCn1c(=O)n(CCC(=O)N(C)CC(=O)Nc2cccc(F)c2)c2ccccc21 | nt | nt | nt | nt | nt | i
COc1ccc(F)cc1-c1ccc(COc2ccc3c(cnn3CCC(=O)O)c2)cc1 | nt | nt | nt | nt | nt | 35µM
CC(C)OC(=O)c1cccc(NC(=O)c2ccccc2)c1 | i | i | i | ? | 12µM | i
c1ccc(-c2nn3c(Cn4nnc5ccccc54)nnc3s2)nc1 | i | i | i | i | 18µM | i
SMILES | SW480 rerep | PINK1 modulator | KB-3-1 tox | MCF10A rerep | KB-V1 MDR tox | 12-LOX inh
COc1ccc(CNC(=O)CNC(c2ccccc2)c2ccccc2)cc1OC | i | i | i | i | 8.2µM | i
CCN(CC)CCOc1ccc(Cc2ccccc2)cc1 | i | nt | nt | 23.7µM | nt | ?
CCOC(=O)CCNC(=O)N1CCCCCC1c1ccc(C)s1 (stereo unspecified) | nt | nt | nt | nt | nt | i
COc1ccc(C(=O)NCCc2cc3c(OC)ccc(OC)c3[nH]c2=O)cc1OC | i | i | i | i | ? | i
COc1ccc(-c2oc3cc(O)c(OC)c(O)c3c(=O)c2OC)cc1 | ? | i | ? | 5.2µM | ? | i
CCOC(=O)CCCCC(=O)c1[nH]c(=O)[nH]c1CSc1nnc2c3ccccc3n(C(C)C)c2n1 | i | i | i | i | 15µM | i
CN(c1ccc(F)cc1)S(=O)(=O)c1ccc(Cl)c(C(=O)NCC2(N3CCOCC3)CCCCC2)c1 | i | i | i | i | 18.4µM | i
Clc1ccc(-n2nnnc2-c2ccccc2)cc1 | i | i | i | i | i | i
O=C(O)c1ccc(COc2ccc3ccccc3c2/C=C2/NC(=O)N(Cc3ccc(F)cc3)C2=O)cc1 | ? | i | i | 18.4µM | i | i
COc1ccccc1N1CCc2c(C)nc3c(OC)cccc3c21 | i | i | ? | i | 21µM | nt
COC(=O)C1=C(N)OC2=C(C(=O)CCC2)C1c1ccccc1Cl (stereo unspecified) | nt | nt | nt | nt | nt | i
O=C(NCc1ccccc1)NC1(C(=O)N2CCN(c3ncccn3)CC2)CCCCC1 | i[9.22 µM] | i | i | 23µM | i | i
O=C(COc1cccc(OC(F)F)c1)Nc1ccc(SC(F)F)cc1 | i | i | i | i | i | i
Cc1ccc(S(=O)(=O)Nc2ccccc2C(=O)Nc2nc(-c3ccc(F)cc3)cs2)cc1 | ? | ? | 11.6µM | 5.8µM | 2.59µM | ?
COc1cc([N+](=O)[O-])ccc1N/C=C/C(=O)c1cccs1 | i | i | 5.2µM | i | 3.3µM | i
Cc1cc(S(=O)(=O)Nc2ccc3c(c2)n(C)c(=O)n3C)ccc1F | i | i | ? | i | i | i
Cc1ccc(C(=O)N/N=c2\oc3ccccc3cc2C(N)=O)cc1 | i | i | i | i | i | i
Cc1c(C(=O)NC2=NCCS2)sc2cccc(F)c12 | nt | nt | nt | nt | nt | i
CCCOc1ccc(/C=C2/C(=O)ON=C2C)cc1Cl | i | i | i | ? | i | 5.6µM
Cc1ccc(-c2nc(-c3ccccn3)no2)cc1 | i | i | 9.2µM | i | 6.5µM | i
CN1CCc2cccc3c2[C@@H]1Cc1ccc(O)c(O)c1-3 | 3.66µM | i | ? | ? | ? | nt
Cc1cc(CNC(=O)Cc2ccc(-n3cnnn3)cc2)c2[nH]c(C)c(C)c2c1 | nt | nt | nt | nt | nt | i
CSc1ccc(Cl)c(C(=O)Nc2ccc(Cl)cn2)c1 | 21µM | i | 23µM | 21µM | i | i
COc1cccc(NC(=O)CN(C)C(=O)c2cccnc2Nc2cccc(C(F)(F)F)c2)c1 | ? | i | ? | 20.6µM | ? | nt
CCOc1cc(C2C(C#N)=C(N)OC(C)=C2C(C)=O)cc(Br)c1O (stereo unspecified) | i | nt | i | i | i | ?
O=C(CCCC(=O)N1CCN(c2ccc([N+](=O)[O-])cc2)CC1)c1ccccc1 | i | i | i | i | ? | i

Screens from PubChem BioAssay.
